Screening data (PubChem)
Only some compounds are listed: those with a hit (about 10% of all), similar ones and a draw of the others.
FLuc inh = Firefly luciferase inhibition profiling of diverse chemical library using quantitative high-throughput screening | purified P. pyralis luciferase, luminescence, biochemical | Potency, µM (titrated, usually from 115 µM), usual class: inhibitors | actives 2.5% (n = 76,000); also: % is scaled to controls: 0 for no effect and ±100 for the full control effect; nearly all actives have a fitted effect of over 65% in size
Target sequence (P08659 whole entry, looked up): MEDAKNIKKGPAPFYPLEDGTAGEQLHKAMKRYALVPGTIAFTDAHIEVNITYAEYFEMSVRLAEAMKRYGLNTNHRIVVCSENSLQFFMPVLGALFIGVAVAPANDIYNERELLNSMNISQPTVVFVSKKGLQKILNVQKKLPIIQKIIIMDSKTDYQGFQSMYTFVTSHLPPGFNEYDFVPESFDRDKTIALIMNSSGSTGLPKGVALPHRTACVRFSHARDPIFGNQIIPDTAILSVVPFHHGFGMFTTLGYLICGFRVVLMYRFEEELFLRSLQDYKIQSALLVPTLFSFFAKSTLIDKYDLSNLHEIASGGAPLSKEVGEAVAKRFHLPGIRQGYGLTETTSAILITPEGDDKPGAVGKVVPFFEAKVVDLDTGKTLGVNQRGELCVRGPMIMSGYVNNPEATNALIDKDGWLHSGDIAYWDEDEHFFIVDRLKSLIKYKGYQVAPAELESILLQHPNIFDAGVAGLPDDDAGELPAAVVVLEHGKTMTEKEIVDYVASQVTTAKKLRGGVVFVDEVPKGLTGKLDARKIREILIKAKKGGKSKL
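Purified 10nM P. pyralis luciferase with 10uM D-luciferin and 10uM ATP in 50mM Tris acetate pH 7.5, 10mM Mg acetate, 0.01% Tween-20, 0.05% BSA. qHTS titration; luminescence read by CCD imager.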
3T3 cytotox = Cytotoxic Profiling in NIH 3T3 Cell Line of Diverse Libraries Using Quantitative High-Throughput Screening; NIH 3T3 viability, CellTiter-Glo ATP luminescence, 48-72 h; Potency, µM (highest dose often 96.7 µM), for inactives: top-dose activity change, negative = cytotoxicity, hits mostly inhibitors; actives 4.3% (n = 94,000); AID 1345082, 2018; also: % is scaled to controls: 0 for no effect and ±100 for the full control effect; nearly all actives have a fitted effect of over 55% in size
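Cytotoxicity was measured by CellTiter-Glo ATP luminescence after 48 or 72 h compound exposure at 37 °C. Mouse NIH 3T3 fibroblasts were seeded at 400 cells/well and dosed by 23 nL pin transfer.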
hNpr1 antagonist = Natriuretic polypeptide receptor (hNpr1) antagonism - Primary qHTS | Atrial natriuretic peptide receptor 1 (Homo sapiens), P16066 | HEK293 hNpr1 GloSensor cGMP, ANP-stimulated luminescence | Potency, µM (series often up to 46.3 µM), for the others: top-dose activity change, negative = inhibition, usual class: inhibitors | actives 1.6% (n = 76,000) | AID 1347048, 2019; calls by dose curve; also: % is scaled to controls: 0 for no effect and ±100 for the full control effect; nearly all actives have a fitted effect of over 60% in size
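Compound pre-incubated 30 min at room temperature on GloSensor-loaded HEK293 cells stably carrying hNpr1 and the pGS-40F cGMP biosensor. Stimulation uses hNppA at 0.1 nM final; luminescence is taken at baseline and 20 min post-agonist.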
GPT2 inh = Primary qHTS assay for inhibitors of Glutamate pyruvate transaminase 2 (GPT2); Alanine aminotransferase 2 (Homo sapiens), Q8TD30; Recombinant GPT2, coupled pyruvate oxidase/HRP Amplex Red fluorescence; Potency, µM (titrated, usually from 57.7 µM), without a hit: at the top dose activity change, negative = inhibition, actives largely listed as inhibitors; actives 0.25% (n = 100,000); AID 1671188, 2021; also: % is scaled to controls: 0 for no effect and ±100 for the full control effect; nearly all actives have a fitted effect of over 60% in size
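Fluorescence read-out: pyruvate from GPT2 turnover coupled to pyruvate oxidase, HRP and Amplex Red (0.2mM ThPP, 0.2U/mL PO and HRP, 50uM Amplex final). Substrates 250uM a-KG, 2mM L-alanine; enzyme 10ng/uL; 30 min RT.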
HEK293 tox = Cytotoxic Profiling in HEK 293 Cell Line of Diverse Libraries Using Quantitative High-Throughput Screening; HEK 293 viability, ATP luminescence (CellTiter-Glo), 48-72 h; Potency, µM (highest dose often 115 µM), for inactives: at the top dose activity change, negative = cytotoxicity, usual class: inhibitors; actives 6.6% (n = 94,000); also: % is scaled to controls: 0 for no effect and ±100 for the full control effect; nearly all actives have a fitted effect of over 60% in size
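Cells seeded first (HEK 293, 250 cells/well), then compound added by pintool. Incubation ran 48 or 72 hr at 37 degree Celsius. CellTiter-Glo was added and luminescence imaged after 10 min at room temperature.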
NPR1 antag cnf = Natriuretic polypeptide receptor (hNpr1) antagonism - Confirmation; Potency, µM (doses to about 57.6 µM), for inactives: at the top dose activity change, negative = inhibition, hits mostly inhibitors; AID 1347044, 2019; shares compounds with hNpr1 antagonist; actives 76% (n = 1,400); HEK293 hNpr1 cGMP GloSensor luminescence, ANP-stimulated; calls by dose curve; also: nearly all actives have a fitted effect of over 70% in size
Npr2 selectivity = Natriuretic polypeptide receptor (hNpr2) antagonism - Subtype selectivity assay | HEK293 hNpr2 GloSensor cGMP luminescence, CNP-stimulated | shares compounds with hNpr1 antagonist | Potency, µM (highest dose often 57.6 µM), for the others: at the top dose activity change, negative = inhibition, most hits filed as inhibitors | actives 67% (n = 1,400); calls by dose curve; also: nearly all actives have a fitted effect of over 70% in size
FLuc counter = Natriuretic polypeptide receptor (hNpr1) antagonism - Confirmation firefly luciferase (FLuc) inhibition counterscreen. shares compounds with hNpr1 antagonist. purified FLuc enzyme, luminescence, Km substrate. Potency, µM (series often up to 57.6 µM), for the others: at the highest dose activity change, negative = inhibition, hits mostly inhibitors. actives 0.7% (n = 1,400). AID 1347047, 2019; also: 0% is about no effect
GloSensor cGMP = Natriuretic polypeptide receptor (hNpr1) antagonism - Counterscreen GloSensor control cell line; shares compounds with hNpr1 antagonist; HEK293 GloSensor cGMP, SNP-stimulated, luminescence; Potency, µM (highest dose often 57.6 µM), for the others: at the top dose activity change, negative = inhibition, hits mostly inhibitors; actives 69% (n = 1,400); AID 1347051, 2019; calls by dose curve; also: % is scaled to controls: 0 for no effect and ±100 for the full control effect; nearly all actives have a fitted effect of over 70% in size
* = called active by the depositor; i = inactive; ? = inconclusive; . = not tested or not shown; [ ] = dose if it differs, or a comment. Unless noted, calls follow the shape of the dose curve; as a rule, active = well fitted curve in the direction sought with a large enough effect; inconclusive = small, poorly fitted or top-dose-only effect, or another doubt; inactive = no such curve, though single readings can be large; an effect the other way counts as inactive or inconclusive. Potency is read from the fitted curve at half-maximal effect.

SMILES	FLuc inh	3T3 cytotox	hNpr1 antagonist	GPT2 inh	HEK293 tox	NPR1 antag cnf	Npr2 selectivity	FLuc counter	GloSensor cGMP
C[S+](=O)([O-])NC1CCN(c2nccc(Nc3ccccc3F)n2)CC1	.	?	.	i	?	.	.	.	.
O=C(Cc1c[nH]c2ncc(-c3ccccc3Oc3ccccc3)cc12)NCc1cccnc1	i	?	28µM*	-6%[88.5 µM]	?	22µM*	22µM*	-10%[86.2 µM]	20µM*
CCCCOc1ccc(C(=O)N2CCC(Cc3nc(-c4ccccc4)no3)CC2)cc1	i	?	10µM*	i	?	17µM*	14µM*	4%	12µM*
CC(C)N(CCCCOCC(=O)NS(C)(=O)=O)c1cnc(-c2ccccc2)c(-c2ccccc2)n1	.	.	.	-6%	.	.	.	.	.
CN1CC(=O)N(C2CCNC2)Cc2c1ncnc2N1CC[C@H](N(C)C)C1 (some centres undefined)	.	i	.	-18%	i	6%	-1%	0%	2%
CC(=O)Nc1ccc(CN2CCC3(CC2)CC(c2cccnc2)=NO3)cc1	i	5%	-13%	-28%	-20%	.	.	.	.
CC1=NS(=O)(=O)N(C)C=C1C(=O)OCc1nc(-c2ccc(OC(F)(F)F)cc2)no1	i	?	10µM*	i	40µM*	15µM*	14µM*	2%	12µM*
CN(C)C(=O)N1C2CCC1CN(c1ccc(C(F)(F)F)cc1)C2	.	?	.	-2%	?	24µM*	19µM*	1%	15µM*
COc1ccc(CN2CCC3(CN[S+](=O)([O-])c4ccccc4N3)C2)cc1 (centres undefined)	i	-24%	0%	0%	-19%	.	.	.	.
COc1cccc(CNc2cc(Cl)nc3ccnn23)c1	i	28µM*	?	-2%[88.5 µM]	?	40µM*	35µM*	2%[86.2 µM]	35µM*
COc1ccccc1-c1[nH]nc2ncc(C(=O)NCc3cccnc3)nc12	.	.	.	.	.	18µM*	7µM*	1%[86.2 µM]	-16%[86.2 µM]
Cc1cccc(NC(=O)N2CC(Oc3ccccc3-c3nc(-c4ccccc4)no3)C2)c1	i	-13%	2%	i	-3%	.	.	.	.
O=C(Nc1ccc(Cl)cc1)c1nc2c(o1)CCN(Cc1ccc(F)cc1F)CC2	i	?	3.2µM*	?	?	7µM*	8.9µM*	2%[86.2 µM]	7.9µM*
CCCNC(=O)c1cc(-c2ccc(F)cc2)cn1C	i	-32%	?	i	-24%	-27%	-7%	-1%	-26%
Cc1nn2c(c1-c1cccnc1N1CCOCC1)N(CCc1ccccc1)CCC2	i	?	4µM*	i	25µM*	35µM*	31µM*	-6%[86.2 µM]	?
N#Cc1ccc(NC(=S)N[C@H]2CO[C@H]3[C@@H]2OC[C@H]3OC(=O)Nc2ccccc2)cc1	i	?	22µM*	-8%[88.5 µM]	35µM*	18µM*	22µM*	-7%[86.2 µM]	18µM*
COc1ccc(-c2c(C(=O)NCc3cccc(OC)c3)nc3sccn23)cc1	.	?	.	5%[88.5 µM]	?	.	.	.	.
O=C(NCc1ccccc1)C1CCN(C(=O)c2nnn3c2COC(c2ccc(F)cc2)C3)CC1 (centres undefined)	i	-16%	1%	i	11%	.	.	.	.
Cc1ccc(F)cc1CN1CCOc2cc([S+](=O)([O-])N(C)C)ccc2C1	i	?	35µM*	i	40µM*	40µM*	40µM*	-2%[86.2 µM]	35µM*
O=C(Nc1cccnc1)c1cc(-c2ccccc2F)cc2c1OCCN2Cc1cccnc1	i	40µM*	?	-7%[88.5 µM]	?	?	31µM*	-16%[86.2 µM]	-5%[86.2 µM]
COc1cccc(CCC(=O)N2CCC(Cc3nc(-c4cnccn4)no3)CC2)c1	i	-22%	2%	3%	-5%	.	.	.	.
O=C(N[C@H]1CO[C@H]2[C@@H]1OC[C@@H]2Nc1nccc(-c2ccc(-c3ccccc3)cc2)n1)C1CCCCC1	i	?	?	-14%	?	27µM*	?	1%	22µM*
CNC(=O)CCn1ncc2cc(OCc3ccccc3-c3ccccc3C)ccc21	i	?	-18%[70.6 µM]	-3%[88.5 µM]	?	.	.	.	.
O=C(Nc1ccccc1)c1cnc2c(c1)N(C(=O)Cc1ccc(O)cc1)CCC2	i	-17%[138 µM]	28µM*	2%[88.5 µM]	?	35µM*	35µM*	-3%[86.2 µM]	35µM*
